Among the data in ChEMBL document CHEMBL3988442, “University of Dundee, Small-Polar-MMV Screening Library” (2021) are Percent Effect values, retold here.

For part of these data: Potency and affinity values are given separately.

Holding throughout (parameters): scale not given: direction of the effect not stated beside the values
Experiment [1] deals with Protein translocase subunit SecA (Escherichia coli (strain K12)) (UniProt P10408). Put plainly: Assay to Identify E. coli SecA ATPase Inhibitors. It counts as functional. The conditions noted are these: 30 µM.
Experiment [2] addresses T1, Ubiquitin-activating enzyme e1, putative (Leishmania donovani (strain BPK282A1)) (UniProt E9BSI1).
T1 sequence (whole entry): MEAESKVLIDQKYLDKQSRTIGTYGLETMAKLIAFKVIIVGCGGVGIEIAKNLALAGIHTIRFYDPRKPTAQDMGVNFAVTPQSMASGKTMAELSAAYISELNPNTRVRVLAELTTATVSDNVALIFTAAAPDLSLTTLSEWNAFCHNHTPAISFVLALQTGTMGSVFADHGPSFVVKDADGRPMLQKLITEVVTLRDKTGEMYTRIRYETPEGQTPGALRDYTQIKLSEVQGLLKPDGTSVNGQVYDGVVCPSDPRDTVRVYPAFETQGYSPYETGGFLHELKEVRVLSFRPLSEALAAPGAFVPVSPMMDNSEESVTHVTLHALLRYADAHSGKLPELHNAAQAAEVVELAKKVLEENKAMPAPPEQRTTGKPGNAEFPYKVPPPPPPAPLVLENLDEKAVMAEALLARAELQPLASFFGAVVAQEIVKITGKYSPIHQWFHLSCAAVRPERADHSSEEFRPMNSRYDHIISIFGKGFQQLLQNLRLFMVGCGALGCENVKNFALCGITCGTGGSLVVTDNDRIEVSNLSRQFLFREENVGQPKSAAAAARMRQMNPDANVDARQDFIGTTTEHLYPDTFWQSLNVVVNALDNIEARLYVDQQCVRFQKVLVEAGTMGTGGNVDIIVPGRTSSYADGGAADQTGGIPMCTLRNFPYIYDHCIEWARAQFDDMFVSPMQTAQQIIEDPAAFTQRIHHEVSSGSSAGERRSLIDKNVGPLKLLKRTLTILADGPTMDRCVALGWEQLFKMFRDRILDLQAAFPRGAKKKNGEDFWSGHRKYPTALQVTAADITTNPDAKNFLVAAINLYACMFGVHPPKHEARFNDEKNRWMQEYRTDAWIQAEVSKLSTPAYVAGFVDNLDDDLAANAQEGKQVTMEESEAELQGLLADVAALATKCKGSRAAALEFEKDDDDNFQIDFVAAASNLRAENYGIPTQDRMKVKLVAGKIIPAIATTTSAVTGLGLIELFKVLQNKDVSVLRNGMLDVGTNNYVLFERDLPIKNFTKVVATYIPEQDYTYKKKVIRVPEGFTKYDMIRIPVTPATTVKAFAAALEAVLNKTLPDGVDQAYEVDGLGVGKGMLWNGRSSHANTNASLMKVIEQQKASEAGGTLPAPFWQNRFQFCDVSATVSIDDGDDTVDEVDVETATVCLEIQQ
In words: Leishmania donovani Ubiquitin Activating Enzyme (LdE1). In kind it is functional. The conditions noted are these: 30 µM.

In experiment [3] the target is AMP-activated protein kinase, AMPK (Homo sapiens) (UniProt P54646+O43741+P54619+Q9UGJ0+Q9Y478+Q13131+Q9UGI9). Put plainly: AMP-dependent Kinase enzyme assay. An in vitro enzyme assay that detects ADP turnover that is directly proportional to AMPK activity. This uses naive AMPK that is activated during the assay with MK-8722. In kind it is functional. The conditions noted are these: 30 µM.

Experiment [4] concerns the target Sialic acid-binding Ig-like lectin 9 (Homo sapiens) (UniProt Q9Y336). Put plainly: Hs-Siglec9 ALPHAscreen SOP 20170721. The following applies: 10 µM.
For another experiment, the system named is Trypanosoma cruzi. In words: Trypanosoma cruzi phosphomannomutase and mannose-1-phosphate guanylyltransferase assay. In kind it is functional. The conditions noted are these: 10 µM.
For experiment [5], the target named is T2, Arginase-2, mitochondrial (Homo sapiens) (UniProt P78540).
T2 sequence (whole entry): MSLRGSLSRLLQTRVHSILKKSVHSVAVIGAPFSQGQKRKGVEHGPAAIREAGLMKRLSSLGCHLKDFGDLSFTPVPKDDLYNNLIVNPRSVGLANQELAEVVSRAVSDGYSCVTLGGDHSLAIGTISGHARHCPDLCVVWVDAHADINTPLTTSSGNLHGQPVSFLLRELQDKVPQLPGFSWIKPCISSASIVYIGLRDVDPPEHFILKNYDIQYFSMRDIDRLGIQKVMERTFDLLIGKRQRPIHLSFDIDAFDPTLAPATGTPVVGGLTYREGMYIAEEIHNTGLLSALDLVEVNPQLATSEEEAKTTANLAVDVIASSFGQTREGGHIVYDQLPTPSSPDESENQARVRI
Put plainly: in vitro enzyme assay to detect the production of urea directly proportional to the activity of Arginase II. Note: in the data most compounds retested in dose-response had high values. In kind it is functional. The conditions noted are these: 33.3 µM.

For experiment [6], the target named is T3, Proteasome subunit beta (Trypanosoma cruzi) (UniProt O96673).
T3 sequence (whole entry): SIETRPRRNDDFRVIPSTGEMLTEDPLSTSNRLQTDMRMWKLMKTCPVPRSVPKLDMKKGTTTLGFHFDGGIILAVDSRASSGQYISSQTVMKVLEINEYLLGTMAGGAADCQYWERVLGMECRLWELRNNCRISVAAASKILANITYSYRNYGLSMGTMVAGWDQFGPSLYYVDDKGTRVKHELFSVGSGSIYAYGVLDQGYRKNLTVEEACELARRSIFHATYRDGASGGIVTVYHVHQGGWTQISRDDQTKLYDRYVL
In words: Trypanosoma cruzi proteasome chymotrypsin-like activity (TcProtChymo) assay. Note: in the data most compounds retested in dose-response had high values. The conditions noted are these: 9.37 µM. It counts as functional.

The species named for a further experiment is Homo sapiens. Put plainly: To identify inhibition of the IFN signalling (Jak-Stat) pathway via expression of an eGFP reporter gene under the control of an IFN-stimulated response element (ISRE) containing MxA promoter. In kind it is functional. The conditions noted are these: 30 µM.
Experiment [7] has as its target T4, Tyrosyl-tRNA synthetase, putative (Trypanosoma cruzi (strain CL Brener)) (UniProt Q4DSP6).
T4 sequence (whole entry): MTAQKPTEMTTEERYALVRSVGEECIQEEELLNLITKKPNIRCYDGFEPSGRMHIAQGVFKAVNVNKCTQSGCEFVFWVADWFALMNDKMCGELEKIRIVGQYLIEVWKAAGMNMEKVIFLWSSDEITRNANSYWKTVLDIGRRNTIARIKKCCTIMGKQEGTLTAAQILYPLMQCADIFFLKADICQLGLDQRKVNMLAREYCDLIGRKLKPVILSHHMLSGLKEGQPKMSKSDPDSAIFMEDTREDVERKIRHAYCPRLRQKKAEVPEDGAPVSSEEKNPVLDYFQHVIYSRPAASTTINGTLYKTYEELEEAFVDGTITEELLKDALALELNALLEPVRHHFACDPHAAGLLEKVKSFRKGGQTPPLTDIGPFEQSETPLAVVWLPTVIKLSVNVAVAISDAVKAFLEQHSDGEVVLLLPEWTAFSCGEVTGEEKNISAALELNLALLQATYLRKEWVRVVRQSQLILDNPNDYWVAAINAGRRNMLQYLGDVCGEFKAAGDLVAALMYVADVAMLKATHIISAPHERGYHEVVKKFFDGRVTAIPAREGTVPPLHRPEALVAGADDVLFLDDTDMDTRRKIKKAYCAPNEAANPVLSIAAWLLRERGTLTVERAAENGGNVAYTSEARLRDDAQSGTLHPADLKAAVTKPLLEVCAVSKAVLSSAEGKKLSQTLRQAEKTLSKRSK
In words: Trypanosoma cruzi tyrosyl tRNA synthetase (TcYRS) _High Tyrosine SOP. Note: in the data most compounds retested in dose-response had high values. It counts as functional. The conditions noted are these: 30 µM.

Experiment [8] deals with T4, Tyrosyl-tRNA synthetase, putative (Trypanosoma cruzi (strain CL Brener)). Put plainly: Trypanosoma cruzi tyrosyl tRNA synthetase (TcYRS) SOP. In kind it is functional. The following applies: 30 µM.
In experiment [9] the target is Chromo domain-containing protein 1 (Saccharomyces cerevisiae (strain ATCC 204508 / S288c) (Baker's yeast)) (UniProt P32657). Put plainly: ScCHD-1 Enzyme Inhibition Assay. Note: in the data most compounds retested in dose-response had high values. The following applies: 30 µM. It counts as functional.
Chromo domain-containing protein 1 (Saccharomyces cerevisiae (strain ATCC 204508 / S288c) (Baker's yeast)), sequence (P32657 whole entry, the tested form may be a part): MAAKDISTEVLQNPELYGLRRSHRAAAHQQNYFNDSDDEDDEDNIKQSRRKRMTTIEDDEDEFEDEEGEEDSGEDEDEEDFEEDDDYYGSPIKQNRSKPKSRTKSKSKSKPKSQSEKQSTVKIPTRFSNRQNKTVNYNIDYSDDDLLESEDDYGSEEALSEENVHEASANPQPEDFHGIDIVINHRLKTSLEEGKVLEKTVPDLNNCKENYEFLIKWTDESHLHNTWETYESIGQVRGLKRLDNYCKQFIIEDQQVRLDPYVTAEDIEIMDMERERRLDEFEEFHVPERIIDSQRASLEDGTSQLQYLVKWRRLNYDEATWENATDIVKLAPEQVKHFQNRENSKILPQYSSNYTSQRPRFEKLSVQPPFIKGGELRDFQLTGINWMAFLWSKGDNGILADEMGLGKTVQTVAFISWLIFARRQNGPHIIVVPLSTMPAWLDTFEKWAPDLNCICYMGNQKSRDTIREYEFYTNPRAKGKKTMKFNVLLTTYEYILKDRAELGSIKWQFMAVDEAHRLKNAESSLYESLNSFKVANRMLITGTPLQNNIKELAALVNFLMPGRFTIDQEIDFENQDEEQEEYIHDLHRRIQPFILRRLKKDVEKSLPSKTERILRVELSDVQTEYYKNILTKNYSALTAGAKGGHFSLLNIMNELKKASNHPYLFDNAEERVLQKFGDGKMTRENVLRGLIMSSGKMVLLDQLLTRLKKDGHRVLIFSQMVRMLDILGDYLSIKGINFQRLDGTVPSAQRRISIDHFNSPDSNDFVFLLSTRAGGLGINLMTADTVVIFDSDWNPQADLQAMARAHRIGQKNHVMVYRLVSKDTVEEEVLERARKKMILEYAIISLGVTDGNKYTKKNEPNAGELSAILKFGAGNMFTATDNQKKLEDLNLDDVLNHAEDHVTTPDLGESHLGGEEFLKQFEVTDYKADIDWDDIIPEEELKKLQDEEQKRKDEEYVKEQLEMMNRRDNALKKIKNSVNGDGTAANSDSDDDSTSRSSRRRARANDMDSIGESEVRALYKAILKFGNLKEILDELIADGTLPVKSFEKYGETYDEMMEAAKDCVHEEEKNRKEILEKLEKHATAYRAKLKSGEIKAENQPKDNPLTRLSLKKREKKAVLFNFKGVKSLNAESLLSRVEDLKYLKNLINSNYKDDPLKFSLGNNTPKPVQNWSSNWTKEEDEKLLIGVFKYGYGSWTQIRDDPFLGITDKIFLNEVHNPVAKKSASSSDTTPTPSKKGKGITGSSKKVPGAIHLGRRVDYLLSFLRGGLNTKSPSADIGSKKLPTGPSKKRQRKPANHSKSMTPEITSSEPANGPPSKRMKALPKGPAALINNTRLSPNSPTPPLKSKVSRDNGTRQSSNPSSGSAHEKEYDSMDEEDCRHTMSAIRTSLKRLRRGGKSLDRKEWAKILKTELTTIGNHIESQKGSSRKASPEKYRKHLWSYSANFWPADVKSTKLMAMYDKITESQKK

Protein translocase subunit SecA (Escherichia coli (strain K12)), sequence (P10408 whole entry): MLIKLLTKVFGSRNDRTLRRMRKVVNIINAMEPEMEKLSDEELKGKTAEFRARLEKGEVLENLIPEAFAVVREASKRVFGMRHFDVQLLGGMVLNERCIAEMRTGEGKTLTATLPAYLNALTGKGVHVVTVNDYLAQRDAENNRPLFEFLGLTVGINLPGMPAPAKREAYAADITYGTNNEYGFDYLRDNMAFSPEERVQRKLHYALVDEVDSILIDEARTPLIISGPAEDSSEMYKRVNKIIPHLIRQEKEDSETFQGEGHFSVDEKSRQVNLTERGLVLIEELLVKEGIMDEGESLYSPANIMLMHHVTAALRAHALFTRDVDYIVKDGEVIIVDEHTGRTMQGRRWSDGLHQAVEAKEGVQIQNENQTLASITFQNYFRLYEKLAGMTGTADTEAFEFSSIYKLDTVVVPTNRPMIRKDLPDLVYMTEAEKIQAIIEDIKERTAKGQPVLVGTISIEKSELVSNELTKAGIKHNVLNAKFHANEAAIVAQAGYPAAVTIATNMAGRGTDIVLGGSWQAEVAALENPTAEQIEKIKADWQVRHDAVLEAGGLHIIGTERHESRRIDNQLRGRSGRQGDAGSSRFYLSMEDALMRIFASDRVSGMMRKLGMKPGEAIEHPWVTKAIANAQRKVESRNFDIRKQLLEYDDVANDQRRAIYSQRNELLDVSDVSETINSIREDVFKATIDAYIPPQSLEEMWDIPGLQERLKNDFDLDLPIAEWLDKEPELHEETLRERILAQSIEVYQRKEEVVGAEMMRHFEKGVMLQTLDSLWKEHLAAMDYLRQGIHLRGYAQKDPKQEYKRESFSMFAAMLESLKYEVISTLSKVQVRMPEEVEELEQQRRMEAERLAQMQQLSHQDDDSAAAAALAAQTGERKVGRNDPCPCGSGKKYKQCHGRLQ
Sialic acid-binding Ig-like lectin 9 (Homo sapiens), sequence (Q9Y336 whole entry): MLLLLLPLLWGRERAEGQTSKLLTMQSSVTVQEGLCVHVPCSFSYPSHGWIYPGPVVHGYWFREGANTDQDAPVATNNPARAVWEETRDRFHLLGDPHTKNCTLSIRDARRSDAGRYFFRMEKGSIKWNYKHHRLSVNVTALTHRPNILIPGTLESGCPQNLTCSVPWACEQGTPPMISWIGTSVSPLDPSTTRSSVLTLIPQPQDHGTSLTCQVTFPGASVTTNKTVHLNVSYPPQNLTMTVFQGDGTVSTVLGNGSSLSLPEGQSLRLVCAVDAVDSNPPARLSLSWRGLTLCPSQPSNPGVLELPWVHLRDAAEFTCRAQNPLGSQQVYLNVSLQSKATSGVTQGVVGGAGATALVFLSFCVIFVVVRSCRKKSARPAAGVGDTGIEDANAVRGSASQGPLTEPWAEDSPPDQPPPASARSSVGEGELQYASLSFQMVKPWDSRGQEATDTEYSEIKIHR

For the compound `O=C(CC1CCCC1)NCCn1ccc(-c2ccncc2)n1`, the Percent Effect in experiment [1] is -3.35%; in experiment [2], 0%; in experiment [3] it was 5.83%; in [4], 6.39%; in the experiment on Trypanosoma cruzi, -3.65%; in experiment [5] it was 3.23%. In addition, the Percent Effect in experiment [6] was 1.92%; in the experiment filed under Homo sapiens it was 13.7%; in experiment [7], -5.29%; in experiment [8], 3.85%; in [9], 1.38%.

On to `CCn1ccnc1CN(C)C1CCCN(CCc2ccccc2)C1` (centres undefined), for which the Percent Effect in experiment [1] was -7.05%; in [2], 0%; in experiment [3], 0.137%; in experiment [4] it was 4.16%; in the experiment on Trypanosoma cruzi, -3.64%; in [5] it was 4.14%. The Percent Effect is 0.832% in experiment [6]; -8.38% in the experiment listed under Homo sapiens; 5.38% in [7]; 3.7% in experiment [8]; 2.42% in experiment [9].

Consider `Cc1c(C(=O)N2CCCC2c2cnn(C)c2)nnn1-c1ccccc1` (centres undefined), for which the Percent Effect in experiment [1] was -5.12%; in experiment [2] it was 13.5%; in [3] it was -11.2%; in experiment [4] it was 15.4%; in the experiment on Trypanosoma cruzi it was 4.55%; in [5] it was -3.14%. Further, the Percent Effect was 9.87% in experiment [6]; 8.27% in the experiment listed under Homo sapiens; 0.99% in [7]; 13.4% in experiment [8]; -7.97% in experiment [9].

Consider `CCC(O)CNC(=O)C1(N(C)Cc2ccccc2)Cc2ccccc2C1` (centres undefined), for which the Percent Effect in experiment [1] is -4.2%; in experiment [2] it was 2.67%; in experiment [3], 3.26%; in experiment [4], -1.75%; with Trypanosoma cruzi it was -2.63%; in [5], 3.12%. For the same compound, the Percent Effect in experiment [6] was 8.72%; in the experiment listed under Homo sapiens it was -26.6%; in [7], 1.64%; in experiment [8], 8.64%; in [9], -5.97%.

Regarding `CC(C)NC(=O)[C@@H]1CCO[C@@H]2CCN(c3ncccn3)C[C@H]21`, the Percent Effect in experiment [1] is -6.07%; in experiment [2], 16%; in [3], -1.13%; in experiment [4], 0.524%; in the experiment on Trypanosoma cruzi, 0.579%; in experiment [5], -45%. The Percent Effect is 4.1% in experiment [6]; -11% in the experiment listed under Homo sapiens; 8.33% in experiment [7]; 10% in experiment [8]; -7.2% in [9].

On to `O=C1CN(Cc2nnc(-c3ccc(Br)cc3)o2)CCN1`, for which the Percent Effect is 0.69% in experiment [1]; 18.1% in experiment [2]; -9.97% in experiment [3]; 2.35% in experiment [4]; 2.04% in the experiment on Trypanosoma cruzi; -1.77% in experiment [5]. The Percent Effect in experiment [6] was 15.6%; in the experiment listed under Homo sapiens, 11.5%; in experiment [7], 2.1%; in experiment [8] it was 2.56%; in experiment [9] it was -3.39%.

Turning to `COc1ccc(F)cc1C(C(=O)O)N1CCSCC1` (centres undefined), the Percent Effect in experiment [1] is -2.63%; in [2], 8.11%; in experiment [3], -2.63%; in experiment [4], 20.8%; in the experiment on Trypanosoma cruzi, 1.66%; in experiment [5] it was 18.6%. Also, the Percent Effect in [6] is 6.95%; in the experiment filed under Homo sapiens, -10%; in experiment [7], 8.6%; in experiment [8], 18.5%; in experiment [9] it was -1.27%.

For the compound `CCOC(C)c1nc(CN2CCNCC2)cs1` (centres undefined), the Percent Effect in experiment [1] is -3%; in experiment [2] it was -8.11%; in experiment [3], -1.11%; in [4], 0.0763%; in the experiment with Trypanosoma cruzi, -3.09%; in experiment [5], -5.24%. Moreover, the Percent Effect in [6] was 6.21%; in the experiment listed under Homo sapiens, 14.6%; in experiment [7], -1.59%; in [8], -4.88%; in [9], -3.79%.

As for `O=C(NCc1ccco1)c1nn(C2CCS(=O)(=O)C2)c2c1CCCC2` (centres undefined), the Percent Effect was -5.41% in [1]; 21.1% in [2]; 7.28% in experiment [3]; 5.73% in experiment [4]; 3.02% in the experiment on Trypanosoma cruzi; -3.55% in [5]. In addition, the Percent Effect was 13.1% in experiment [6]; 4.09% in the experiment filed under Homo sapiens; 0% in experiment [7]; 5.2% in experiment [8]; -0.898% in experiment [9].
